# Most compounds without a hit are left out; they make up all but 19% or so of the library.
# DT40 TDP1 no CPT: qHTS for Inhibitors of human tyrosyl-DNA phosphodiesterase 1 (TDP1): qHTS in cells in absence of CPT. DT40 Tdp1-/- hTDP1 cells, no CPT, ATP luminescence, 48 h. Potency, µM (doses to about 46.2 µM), for the others: top-dose activity change, negative = growth inhibition, most hits filed as inhibitors. hit rate 15% among 420,000; note: potency is the fitted concentration of half-maximal effect; nearly all actives have a fitted effect of over 55% in size
#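 No-CPT arm: Tdp1-/-;hTDP1 DT40 cells (400/well) plus compounds, incubated ≥48 hr at 37 °C. Readout CellTiter-Glo luminescence.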
# ELG1 DNA repair: inhibitors of ELG1-dependent DNA repair in HEK293T cells; hit rate 2.3% among 330,000; Potency, µM (top dose mostly 46.1 µM), inactives show at the highest dose activity change, negative = inhibition, most hits filed as inhibitors; HEK293T ELG1-luciferase reporter, luminescence, 16 h; DNA damage induced by 5-fluorouridine; note: potency is the fitted concentration of half-maximal effect; nearly all actives have a fitted effect of over 55% in size
#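 DMSO vehicle served as the neutral condition. Each well held 2,000 cells given 5-fluorouridine plus compound; after 16 hr at 37 °C/5% CO2, ONE-Glo was added and luciferase measured 30 min later.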
# Giardia killer: kills Giardia lamblia; Giardia lamblia trophozoite viability; activity change, % at 7.66 µM, hits read low; AID 540267; hit rate 0.15% among 340,000; in the data active = activity change below about -80%; inconclusive = between about -30% and that limit;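 note: parasites exposed to compound for two days anaerobically before the ATP read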
#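 Compounds were tested on trophozoites seeded at 100 cells/well and held 48 hrs at 37 deg C anaerobically. An ATP-based luminescent kit measured the remaining live cells.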
# DT40 TDP1 CPT: growth inhibition of DT40 Tdp1-/-;hTDP1 cells with camptothecin (screen for TDP1 inhibitors); chicken DT40 Tdp1-/-;hTDP1 cells + 20 nM CPT, ATP luminescence, 48 h; Potency, µM (series often up to 46.2 µM), for inactives: at the highest dose activity change, negative = growth inhibition, most hits filed as inhibitors; hit rate 12% among 420,000; AID 686979; note: potency is the fitted concentration of half-maximal effect; nearly all actives have a fitted effect of over 55% in size
#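 Cell growth measured by CellTiter-Glo luminescence after a minimum 48 h, 37 C compound exposure with 20 nM CPT in Tdp1-knockout DT40 cells stably expressing hTDP1, seeded 400/well; qHTS titration format.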
# IL1B secr inh: blocks inflammasome-driven IL-1 beta release; activity change, % at 57.5 µM; AID 743279; hit rate 4.7% among 360,000; THP-1 LPS/ATP IL-1B secretion, AlphaLISA, 16 h; hits give low values; in the data active = activity change below about -50%; inconclusive = mostly about -30% to -49%
#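 Secreted IL-1B measured by AlphaLISA bead assay after 16 h compound exposure of THP-1 cells; compounds (final up to 57.5 uM) added 1 h before LPS (250 ng/mL) and ATP (1.25 mM) stimulation; lower signal means less secretion.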
# TDP1 block: blocks human tyrosyl-DNA phosphodiesterase 1; recombinant TDP1, AlphaScreen DNA substrate cleavage; Potency, µM (top dose mostly 130 µM), without a hit: at the highest dose activity change, negative = inhibition, hits mostly inhibitors; hit rate 0.28% among 350,000; note: potency is the fitted concentration of half-maximal effect; nearly all actives have a fitted effect of over 40% in size
# Target sequence (Q9NUW8 whole entry, looked up): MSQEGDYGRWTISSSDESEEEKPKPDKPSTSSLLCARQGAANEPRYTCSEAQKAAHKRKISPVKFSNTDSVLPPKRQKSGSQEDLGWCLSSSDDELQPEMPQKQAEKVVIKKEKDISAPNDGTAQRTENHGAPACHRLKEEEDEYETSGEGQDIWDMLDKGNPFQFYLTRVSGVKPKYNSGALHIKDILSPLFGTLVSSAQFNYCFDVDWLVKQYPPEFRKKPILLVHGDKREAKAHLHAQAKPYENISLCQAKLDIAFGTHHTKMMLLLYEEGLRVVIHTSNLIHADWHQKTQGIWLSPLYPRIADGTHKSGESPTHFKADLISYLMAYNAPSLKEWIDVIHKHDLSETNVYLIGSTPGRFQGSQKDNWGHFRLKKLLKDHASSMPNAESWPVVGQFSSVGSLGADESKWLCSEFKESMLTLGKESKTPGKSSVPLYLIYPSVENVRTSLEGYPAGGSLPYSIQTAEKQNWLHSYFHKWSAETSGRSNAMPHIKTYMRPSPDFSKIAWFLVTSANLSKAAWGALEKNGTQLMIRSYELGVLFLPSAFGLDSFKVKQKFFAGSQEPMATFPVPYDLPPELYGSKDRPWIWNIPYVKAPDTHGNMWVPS
#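 Steps: enzyme plus compound, 15 min RT; add biotin/phosphotyrosine-FITC oligonucleotide (15 nM final), react 5 min; add donor/acceptor beads (10 ug/ml final), 10 min; read AlphaScreen. Tdp1 at 1 nM final.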
# Active calls of the source: *; ? = inconclusive; / = no result shown; [ ] = remark or other dose. Unless noted, calls come from the whole dose curve; as a rule, active = well fitted curve in the direction sought with a large enough effect; inconclusive = small, poorly fitted or top-dose-only effect, or another doubt; inactive = no such curve, though single readings can be large; an effect the other way counts as inactive or inconclusive. % is set by controls: 0 for no effect and ±100 for the full control effect.
SMILES,DT40 TDP1 no CPT,ELG1 DNA repair,Giardia killer,DT40 TDP1 CPT,IL1B secr inh,TDP1 block
Cc1ccc(NC(=O)c2noc(C(C)C)c2[N+](=O)[O-])cc1,18.4µM*,-9.5%,-2.2,13µM*,-20.9,2.3%
COc1cccc(-n2c(=O)[nH]cc(C(=O)Nc3ccc4c(c3)OCCO4)c2=O)c1,-20.2%,5.7%,-7.4,4.11µM*,22.9,2.6%
O=C(Nc1ccc2nc3n(c(=O)c2c1)CCCCC3)C(=O)Nc1ccccc1F,?,/,/,?,/,2.5%
Cc1ccc(Cn2ccsc2=NC(=O)COC(=O)C(C)C)cc1,8.2µM*,1.1%,-4.2,14.6µM*,-10.2,4.5%
O=C(NCc1ccccc1)C(c1ccc(F)cc1)N(Cc1cccs1)C(=O)c1cnccn1 (stereo not drawn),?,13µM*,-5.8,?,3.7,5.4%
CCCCC(CC)COC(=O)/C=C/c1ccc(OC)cc1 (stereo not drawn),3.9%,/,/,1.0%,/,/
CC(C)NC(NC(=O)/C=C/c1ccccc1)C(Cl)(Cl)Cl (stereo not drawn),?,4.1%,-2.9,-2.8%,-10.3,0.0%
COC(=O)Cn1c(N)[n+](Cc2ccccc2)c2ccccc21,0.1%,0.1%,3.0,7.1%,0.1,-0.3%
C=CCOC(=O)N[C@@H](CC(C)C)/C(C(=O)OC)=C(\C)NCc1ccccc1,/,/,/,/,/,-6.2%
CCn1cc(-c2ccccc2)c(C(=O)O)c1-c1ccc(OC)cc1,-22.1%,1.2%,-7.0,0.7%,14.9,0.3%
C(=C\c1ccccc1)/CN1CCN(C(CCc2ccccc2)c2nnnn2C2CCCCC2)CC1 (stereo not drawn),?,/,/,?,-21.7,/
Cc1cc(C)cc(Nc2cc(-c3ccccc3)nc(C)n2)c1,8.2µM*,/,/,9.2µM*,/,-4.7%
Cc1onc(-c2ccccc2)c1C(=O)NNC(=O)c1ccccc1Br,1.6%,8.3%,6.1,-6.4%,-13.7,-1.8%[56.1 µM]
Cc1ccc(Nc2c(-c3ccc(N4CCOCC4)cc3)nc3c(C)cccn23)cc1,14.6µM*,/,/,16.4µM*,/,8.8%
COc1ccc2nc(SCC(=O)NC3CCCc4ccccc43)[nH]c2c1 (stereo not drawn),?,-3.8%,-3.7,?,-5.7,5.5%
COc1cccc(/C=N/NC(=O)c2c(C)nc3ccc(Cl)cn23)c1OC,?,-3.1%,-13.5,16.4µM*,5.6,/
CCCCn1nc2cc(C(=O)NCc3ccccc3OC)ccc2c1OCC,-13.0%,?,-26.8,-23.4%,12.9,-2.8%
Cc1ccc(CNC(=O)c2ccc3c(=O)n(-c4ccccc4)c(=O)[nH]c3c2)cc1,-5.1%,/,/,1.9%,/,5.9%
CC(=O)N/N=C/c1cc([N+](=O)[O-])ccc1OCCOc1ccccc1,16.4µM*,?,28.4,?,11.6,8.7%
N[C@H](C(=O)O)c1ccc(C(=O)O)cc1,-23.0%,/,/,-2.8%,/,?
COc1ccc(CCNC(=O)c2ccc3nc(CCc4ccccc4)oc3c2)cc1OC,-28.7%,/,/,?,/,5.3%
COc1ccc(C(C)(NC(C)=O)c2nc(/C=C/c3ccccc3)cs2)cc1 (stereo not drawn),?,/,/,?,-1.1,/
CSc1ccc(-c2nnn(CC(=O)Nc3sc4c(c3C#N)CCC(C(C)(C)C)C4)n2)cc1 (stereo not drawn),-2.6%,/,/,4.3%,/,0.6%
Cc1ccc(O)c(CNc2cnc3ccccc3c2)c1,?,?,-16.5,-20.3%,-88.1*,/
CN(C)S(=O)(=O)N1CCC(Oc2ccc(C(=O)N3C[C@H]4CC[C@H]3C4)cc2)CC1,20.6µM*,13µM*,7.0,11.6µM*,12.0,2.7%
SMILES,DT40 TDP1 no CPT,ELG1 DNA repair,Giardia killer,DT40 TDP1 CPT,IL1B secr inh,TDP1 block
CNc1nc(-c2ccccn2)nnc1-c1ccccc1,22.4µM*,-9.6%,-19.9,?,49.6,3.9%
O=C(c1ccc(Cl)c([N+](=O)[O-])c1)N(Cc1ccc(Cl)cc1)C1CCS(=O)(=O)C1 (stereo not drawn),23.1µM*,18.1%,19.8,?,-88.1*,1.9%
Cc1cccc(N2CCN(C(=O)c3ccccc3NC(=O)C3CC=CCC3C(=O)O)CC2)c1 (stereo not drawn),5.8µM*,10.9%,-17.8,?,27.7,3.5%
O=c1c2ccccc2nc(-c2ccccc2)n1O,-2.1%,/,-3.3,2.06µM*,0.0,/
COc1cccc(C(C)(O)c2nc(-c3ccccc3OC)cs2)c1 (stereo not drawn),-93.5%,/,/,?,0.0,/
Cc1nnc(NC(=O)CSc2cn(CCNC(=O)c3ccccc3)c3ccccc23)s1,?,?,7.2,-22.6%,-10.6,7.9%
COc1ccc(C2=C(C)C(=O)N(Cc3ccc(C(=O)NCc4cccc(C)c4)cc3)S2(=O)=O)cc1,?,/,/,?,/,8.4%
COc1cc(OC)cc(C(=O)N[C@H](C(=O)Nc2c(C)n(C)n(-c3ccccc3)c2=O)C(C)C)c1,?,-2.9%,2.2,?,-2.5,0.2%
O=C(c1cc(-c2ccc(Cl)cc2)on1)N(Cc1cccc(F)c1)Cc1ccco1,18.4µM*,/,/,?,/,-1.6%
N/C(=N\S(=O)(=O)c1cc(C(F)(F)F)cc(C(F)(F)F)c1)c1ccc(Cl)cc1,20.6µM*,?,26.1,18.4µM*,-1.4,2.9%
CNC(=O)[C@@H]1CCC(=O)N1,1.4%,14.7%,-12.0,0.1%,12.6,1.9%
Cc1ccc(NS(=O)(=O)c2ccc(-c3cnc(C4CC4)o3)cc2)c(C)c1,1.03µM*,3.7%,-6.7,1.46µM*,34.7,6.4%
COc1ccc2nc(NC(=O)C3CCCN(S(=O)(=O)c4cccc5nonc45)C3)sc2c1 (stereo not drawn),?,25.9µM*,18.2,?,-52.7*,9.8%
COc1ccc2nc(NC(=O)C3CCCN(S(=O)(=O)c4cccc5nsnc45)C3)sc2c1 (stereo not drawn),16.4µM*,11.6µM*,-8.3,?,?,7.9%
Cc1ccc(NC(=O)Cc2ccc(-n3c(C)nc4cccnc43)cc2)cc1C,18.4µM*,/,/,11.6µM*,/,5.6%
Cc1ccc(C)c(N2CCN(C3C(=O)Nc4ccccc4-n4nnnc43)CC2)c1 (stereo not drawn),16.4µM*,/,/,20.6µM*,28.1,/

# High-throughput results (PubChem)
